Unmarked numbers belong to inactive results. Records with an inconclusive call do not appear. Calls of active or inactive are those of the source. Calls come from the whole dose curve; as a rule, active = well fitted curve in the direction sought with a large enough effect; inconclusive = small, poorly fitted or top-dose-only effect, or another doubt; inactive = no such curve, though single readings can be large; an effect the other way counts as inactive or inconclusive.
Key:
[1] = target: Cytochrome P450 3A4 (Homo sapiens) (UniProt P08684); experiment: qHTS Assay for Inhibitors and Substrates of Cytochrome P450 3A4 (AID 884); note: potency is the fitted concentration of half-maximal effect; nearly all actives have a fitted effect of over 50% in size
Cytochrome P450 3A4 (Homo sapiens), sequence (P08684 whole entry, looked up): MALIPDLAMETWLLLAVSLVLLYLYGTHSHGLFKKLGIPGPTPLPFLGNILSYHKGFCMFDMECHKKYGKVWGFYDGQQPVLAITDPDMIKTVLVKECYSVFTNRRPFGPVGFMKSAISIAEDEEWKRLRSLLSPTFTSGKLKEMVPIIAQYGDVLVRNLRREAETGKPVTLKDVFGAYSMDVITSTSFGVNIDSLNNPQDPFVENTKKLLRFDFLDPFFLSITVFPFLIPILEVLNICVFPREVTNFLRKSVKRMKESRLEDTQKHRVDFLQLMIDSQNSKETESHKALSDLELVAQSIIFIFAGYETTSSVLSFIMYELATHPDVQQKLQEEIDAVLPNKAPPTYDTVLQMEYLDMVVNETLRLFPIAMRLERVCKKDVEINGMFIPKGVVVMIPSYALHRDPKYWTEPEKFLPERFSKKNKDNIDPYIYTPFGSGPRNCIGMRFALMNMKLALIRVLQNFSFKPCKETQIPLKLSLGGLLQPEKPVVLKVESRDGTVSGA
In short: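 20 nM human CYP3A4 with 25 uM Luciferin-PPXE (at KM) in 200 mM KPO4, preincubated 10 min with compound; NADPH regeneration started a 60 min RT reaction. Luciferin detected by luminescence, normalized to 57 uM ketoconazole as full inhibition.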

[2] = target: Cytochrome P450 3A4 (Homo sapiens) (UniProt P08684); experiment: qHTS Assay for Activators of Cytochrome P450 3A4 (AID 885); note: nearly all actives have a fitted effect of over 65% in size
In short: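 Quantitative HTS format: compounds preincubated with 20nM human CYP3A4 and Luciferin-PPXE substrate at KM, reaction started by NADPH regeneration, stopped after 60 min, luciferase luminescence read 20 min later.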

[3] = target: Cytochrome P450 2D6 (Homo sapiens) (UniProt P10635); experiment: qHTS Assay for Inhibitors and Substrates of Cytochrome P450 2D6 (AID 891); note: nearly all actives have a fitted effect of over 60% in size; note: potency is the fitted concentration of half-maximal effect
Cytochrome P450 2D6 (Homo sapiens), sequence (P10635 whole entry, looked up): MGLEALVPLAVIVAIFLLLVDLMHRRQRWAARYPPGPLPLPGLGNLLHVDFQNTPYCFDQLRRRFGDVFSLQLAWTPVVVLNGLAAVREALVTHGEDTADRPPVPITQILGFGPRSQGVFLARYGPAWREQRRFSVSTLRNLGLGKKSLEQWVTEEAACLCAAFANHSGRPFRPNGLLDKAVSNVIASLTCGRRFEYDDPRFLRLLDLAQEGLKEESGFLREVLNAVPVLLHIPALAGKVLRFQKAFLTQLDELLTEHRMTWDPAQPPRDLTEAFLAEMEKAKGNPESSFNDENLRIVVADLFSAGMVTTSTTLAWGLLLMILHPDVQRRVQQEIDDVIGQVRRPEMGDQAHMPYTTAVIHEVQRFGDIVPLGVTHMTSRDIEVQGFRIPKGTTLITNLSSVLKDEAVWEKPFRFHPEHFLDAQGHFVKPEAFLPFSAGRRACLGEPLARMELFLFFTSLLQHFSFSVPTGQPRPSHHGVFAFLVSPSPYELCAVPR
In short: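 Human CYP2D6 (5 nM) with 30 uM Luciferin-ME EGE (at Km) in 100 mM KPO4, compound preincubated 10 min, then NADPH regeneration system for 60 min at room temperature. Luciferin read by luminescence; normalized to 1.43 uM quinidine.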

[4] = target: Cytochrome P450 2C19 (Homo sapiens) (UniProt P33261); experiment: qHTS Assay for Inhibitors and Substrates of Cytochrome P450 2C19 (AID 899); note: nearly all actives have a fitted effect of over 60% in size; note: potency is the fitted concentration of half-maximal effect
Cytochrome P450 2C19 (Homo sapiens), sequence (P33261 whole entry, looked up): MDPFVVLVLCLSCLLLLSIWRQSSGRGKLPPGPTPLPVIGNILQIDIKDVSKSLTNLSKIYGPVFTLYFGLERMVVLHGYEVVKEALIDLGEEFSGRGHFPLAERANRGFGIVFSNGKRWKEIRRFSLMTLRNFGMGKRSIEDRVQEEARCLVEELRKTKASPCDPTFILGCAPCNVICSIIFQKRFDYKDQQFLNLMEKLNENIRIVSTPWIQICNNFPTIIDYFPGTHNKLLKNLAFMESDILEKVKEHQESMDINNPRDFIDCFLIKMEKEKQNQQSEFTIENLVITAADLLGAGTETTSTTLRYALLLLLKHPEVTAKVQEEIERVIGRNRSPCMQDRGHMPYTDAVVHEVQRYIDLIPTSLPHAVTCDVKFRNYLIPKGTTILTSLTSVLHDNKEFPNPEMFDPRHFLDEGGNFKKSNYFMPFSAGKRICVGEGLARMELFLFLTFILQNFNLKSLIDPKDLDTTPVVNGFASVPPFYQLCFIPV
In short: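 NADPH-dependent conversion of Luciferin-H EGE (10uM, at KM) by 5nM enzyme in 50mM KPO4, 60 min at 37C following 10 min compound preincubation. Stopped with luciferin detection buffer; luminescence read after 20 min.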

Compound | Potency [1] | Potency [2] | activity change, positive = activation [2] | Potency [3] | Potency [4]
CCC1=C(OC(=O)N(CC)CC)N2C(=O)OC(=NCCc3c[nH]c4ccccc34)[C@]2(C)[C@H]2C1=CC[C@H]1C(=O)N(CC(=O)OC)C(=O)[C@H]12 | 2 µM (active) | inactive | – | – | –
COC(=O)[C@H]1C[C@@H]2CC[C@@H](O)C[C@@H]2N1Cc1c(F)cccc1Cl | 12.6 µM (active) | inactive | – | – | –
Cc1ccc(/C=C/C2=CC3(C)CC2(C)C(c2ccc(C)cc2)CC3=O)cc1 (stereo unspecified) | 3.98 µM (active) | – | -95.3% [at 11.4 µM] | inactive | –
O=C(/C=C\c1ccc2c(c1)OCO2)c1ccc(F)cc1 | 3.16 µM (active) | – | -89.5% [at 11.4 µM] | 2 µM (active) | –
CC(=O)OC[C@H]1O[C@@H](O/N=C(\C)CCC(=O)OC[C@@H]2O[C@H](C#Cc3ccccc3)C=C[C@@H]2Oc2ccc(C)cc2)[C@H](OC(C)=O)[C@@H](OC(C)=O)[C@H]1OC(C)=O | 3.16 µM (active) | – | -90.4% [at 11.4 µM] | 3.98 µM (active) | –
CCN1C(=O)[C@@H]2[C@H](C1=O)[C@@H]1C[C@H]3C(=O)N(CC)C(=O)[C@H]3[C@@H]3C1=C(C(=O)N1C(=O)O/C(=N\CC4CC4)[C@]31C)[C@@H]2C | 15.8 µM (active) | inactive | – | – | –
COCC#Cc1ccc(C2C(C)CCC3C(=O)N4C(CCC(C)C4c4ccc(C#CCOC)cc4)C(=O)N32)cc1 (stereo unspecified) | 1.26 µM (active) | – | -65.6% [at 11.4 µM] | inactive | inactive
CC(=O)OC[C@@H]1O[C@@H](O/N=C2/C[C@@H](O)[C@@H](O)[C@@H]3[C@@H]4C(=O)N(Cc5ccc6c(c5)OCO6)C(=O)[C@H]4CC[C@H]23)[C@H](OC(C)=O)[C@H](OC(C)=O)[C@@H]1OC(C)=O | 5.01 µM (active) | – | -74.2% [at 11.4 µM] | 3.16 µM (active) | –
CCC1=C(OC(=O)N(CC)CC)N2C(=O)OC(=NCc3ccccc3)[C@]2(C)[C@H]2C1=CC[C@H]1C(=O)NC(=O)[C@H]12 | 5.01 µM (active) | inactive | – | – | –
Nc1ccccc1C(=O)/C=C\c1ccc2c(c1)OCO2 | 3.16 µM (active) | – | -84.3% [at 11.4 µM] | 3.16 µM (active) | –
C=CCOC(=O)C(C(C)=O)C(NC(=O)OC)c1ccc(Cl)cc1 (stereo unspecified) | 1.26 µM (active) | – | -107% [at 11.4 µM] | inactive | 0.251 µM (active)
C/C(CCC(=O)OC[C@@H]1O[C@H](C#Cc2ccccc2)C=C[C@@H]1Oc1ccc(C)cc1)=N/O[C@@H](C)CN1CCCc2nc(C)c(C)cc21 | 3.98 µM (active) | – | -95.5% [at 11.4 µM] | 3.16 µM (active) | 3.16 µM (active)
C/C=C/OC(=O)NC(c1ccccc1)[C@@]1(C(=O)OCC)CCCC1=O (stereo partly specified) | 0.0158 µM (active) | – | -71.4% [at 11.4 µM] | inactive | 0.0251 µM (active)
COC(=O)c1cccc(C23CC4(C2)[C@H](CN(CC2CCCCC2)[C@@H]4c2ccccc2)C3c2ccccc2)c1 (stereo partly specified) | 15.8 µM (active) | inactive | – | – | –
CC(C)=CCC/C(C)=C/CO/N=C1/C[C@@H](O)[C@@H](O)[C@@H]2[C@@H]3C(=O)N(Cc4ccc5c(c4)OCO5)C(=O)[C@H]3CC[C@H]12 | 1.58 µM (active) | – | -115% [at 11.4 µM] | – | –
COC(=O)NC(c1ccco1)C(C(C)=O)C(=O)OC (stereo unspecified) | 3.16 µM (active) | – | -66.9% [at 11.4 µM] | – | –
COC(=O)c1cccc(C23CC4(C2)[C@H](CN(Cc2ccc(C(F)(F)F)cc2)[C@@H]4c2ccccc2)C3c2ccccc2)c1 (stereo partly specified) | 12.6 µM (active) | inactive | – | – | –
COC(=O)c1cccc(C23CC4(C2)[C@H](CN(Cc2cccnc2)[C@@H]4c2ccccc2)C3c2ccccc2)c1 (stereo partly specified) | 1.58 µM (active) | inactive | – | – | –
CC(=O)OCC1OC(C#Cc2ccc(C)cc2C)C=CC1OC(C)=O (stereo unspecified) | 3.16 µM (active) | – | -83.4% [at 11.4 µM] | 3.98 µM (active) | –
CC(C)CCN1CCc2nc(COc3ccccc3)c3c(c2C1)COC(C)C3 (stereo unspecified) | 3.16 µM (active) | – | -76.7% [at 11.4 µM] | inactive | inactive

— PubChem BioAssay (NCATS)
